# Laboratory results reported in ChEMBL document CHEMBL4513216, “Probing the Open Global Health Chemical Diversity Library for Multistage-Active Starting Points for Next-Generation Antimalarials” (ACS Infect Dis, 2020).
# The whole screen tested about 69,000 compounds, of which about 8,600 (12%) showed an effect of 50% or more. Many of the other results were omitted from the sample, so strong results are more common in it than they were.
# Test system: Plasmodium berghei
# Test: Screen against P. berghei liver stage (PbLuc), transformed with Luciferase, at 10uM
# Type: functional, HepG2
# Details: tested at 10 uM
row,SMILES,INHIBITION [%]
1,Cc1ccc(CN2CC3(CCN(C(=O)c4cscn4)C3)C2)s1,35.1
2,CN(Cc1cnn(C)c1)c1nccc(-c2cc(C(=O)O)ccn2)n1,33
3,CCC(CO)N(Cc1ccc(C(=O)O)cc1)Cc1ccsc1 (centres undefined),15
4,O=C1COc2ccc(S(=O)(=O)NCCC3=CCCCC3)cc2N1,-13.6
5,O=C(c1cnccn1)N1CCCC(Cc2cccc3ncccc23)C1 (centres undefined),70.8
6,c1cnnc(N[C@@H]2CC[C@@H]3CN(Cc4c[nH]c5ccccc45)C[C@@H]32)c1,31.6
7,NC(=O)CNC(=O)c1ccc(CNCc2ccc(F)cc2F)cc1,54.5
8,Cc1cc(NC(=O)CN2CCn3c(nnc3C3CC3)C2)on1,25.3
9,Cc1ccsc1CNC(=O)N1CCC(Cc2cnn(C)c2)C1 (centres undefined),11.083
10,O=C(O)c1ccccc1-c1ccc(Cn2c(=O)cc[nH]c2=O)cc1,2.55
11,CO[C@H]1CCN(c2ncc(F)cn2)[C@@H]2CN(Cc3ccco3)C[C@H]12,49.1
12,CCOc1ccc(OC2CCCN(c3cnn(C)c3)C2=O)cc1 (centres undefined),25.8
13,CCn1c(NCc2ccccn2)nc2c(C)nn(C)c2c1=O,18.4
14,Cc1occc1C(=O)NCC(=O)N(C)CCCOc1ccccc1,61
15,c1coc(CN2CCn3c(COCC4CC4)nnc3C2)c1,18.5
16,CC(C)N1CCC(CNC(=O)CCc2cc(F)ccc2F)C1 (centres undefined),-20.3
17,CN(Cc1ccncc1)C(=O)Nc1cnn(CC2CCCO2)c1 (centres undefined),-5.53
18,CN1CC(Oc2ccccc2)=NC(SCC(=O)c2ccccc2)=N1,1.98
19,COc1c(C2CCCN2CC(=O)Nc2nc(C)cs2)c(C)nn1C (centres undefined),31.9
20,COc1ccc(CN(C)[C@@H]2CN(C(=O)c3cnn(C)c3)C[C@H]2O)cc1,2.71
21,CCOc1ccc(C(F)(F)F)cc1NCc1nc(C)c(C)o1,65.6
22,Cc1cc(CN(C)C(=O)C(c2ccccc2)N2CCSCC2)no1 (centres undefined),17.5
23,FC(F)(F)c1cc(C2CCCN(Cc3cccnc3)C2)n[nH]1 (centres undefined),35
24,O=C(Nc1ccc2c(c1)OCO2)N1CCN(CCc2ccccc2)CC1,60.9
25,CN(CC1(CO)CCOCC1)[C@@H]1c2ccccc2C2(CCNCC2)[C@H]1O,21.55

row,SMILES,INHIBITION [%]
1,COc1cc(N2CCC3(CC2)CCN(c2cccnc2)C3=O)ncn1,68.4
2,Cc1nn(C)c(N2CCOCC2)c1CNC(C(N)=O)c1ccccc1 (centres undefined),-32.4
3,CC(=O)N1CCN(C(=O)NC(C)Cn2ccnc2)CC1 (centres undefined),24.2
4,O=C(c1[nH]nc(C2CC2)c1Cl)N1CCN(S(=O)(=O)c2ccccc2)CC1,77.6
5,Cn1cncc1CN1CC[C@](C)(O)[C@@H](Oc2cccc(F)c2)C1,21.9
6,Cc1ccc(-c2n[nH]cc2CNCC2CCN(CC(F)(F)F)C2)o1 (centres undefined),27.5
7,COc1ccc2[nH]cc(C(=O)N3C[C@@H](O)[C@H](NS(C)(=O)=O)C3)c2c1,14.6
8,CCN(CC)CC(=O)N1CCN(c2nc(C)cc(OC)n2)CC1,2.54
9,COc1ccnc(N2CCN(C(=O)c3ccn(C)c(=O)c3)CC2)n1,-21.8
10,CN1CCCC(c2nccnc2-c2cccc(Cl)c2)C1 (centres undefined),11.575
11,CN1CCN(Cc2ccccc2CNC(=O)c2ccc(Cl)cc2F)CC1,55.4
12,COc1ccc(NC(=O)NCc2cccc(N(C)C)n2)c(Cl)c1,7.49
13,CN1CC[C@]2(CN(CC3CCOC3)C[C@H]2c2ccccc2)C1=O (some centres undefined),57.3
14,CC(C)c1nnsc1CN1CCc2[nH]nc(-c3ccc(F)c(F)c3)c2C1,70.4
15,O=C(c1ccoc1)N1CC[C@@H]2O[C@@H](COCCN3CCCC3)CC[C@@H]21,31.1
16,Cc1ccccc1COCCOCn1c(C)cc(=O)[nH]c1=O,51.3
17,COc1c(C(=O)NCC2CCCO2)nnn1Cc1ccccc1 (centres undefined),-14.7
18,Cc1cc(C(F)(F)F)nn1CCCNC(=O)C1CCCC1,43.2
19,Cc1nnc(N2CC[C@H](OCC3CC3)[C@@H](Cc3ccccc3)C2)s1,41.4
20,Cc1csc(N2CCCN(C(=O)Cn3cncn3)CC2)n1,-52.5
21,Cc1cnn(CC2CCCN2c2ncnc3sccc23)c1 (centres undefined),56.1
22,COCCN1CCOCC2(CCCN(Cc3ccc(C)o3)C2)C1 (centres undefined),20.2
23,O=C(CCc1ccc(Br)cc1)NCCc1nnc[nH]1,-7.12
24,Cc1nc(CN(C)C2CCN(CCc3cnn(C)c3)C2)no1 (centres undefined),11.2
25,Cc1cc(C)n(CC(=O)NCc2ccccn2)n1,3.58

row,SMILES,INHIBITION [%]
1,COC(=O)c1cccc(C(=O)N2CCN(c3ccc(OC)cc3)CC2)n1,5.51
2,CC(C)c1nc(CN2CCC(CO)CC2)cs1,23.4
3,COCCOc1cccc(CNCC2CN(C)CCO2)c1 (centres undefined),7.12
4,CC(C)c1nc(C2CCCN(C(=O)c3ccc4c(c3)OCO4)C2)no1 (centres undefined),45.1
5,CN1CCC(CN2CCC3(CCCN(Cc4ccoc4)C3)C2=O)CC1 (centres undefined),1.34
6,CC(NC(=O)NCCCn1cncn1)c1ccncc1 (centres undefined),33
7,CC(C)CCC(=O)N1CCCC2(CCN(Cc3ccccc3C#N)C2)C1 (centres undefined),1.71
8,O=C(COCc1ccccc1Cl)N1CCN(c2cnccn2)CC1,-9.51
9,O=C([C@H]1C[C@@H]2CCN(C3CCOCC3)C[C@@H]2O1)N1CCOCC1,-15.5
10,CCSc1cc(C(=O)NCc2ccccc2O)ccn1,34.7
11,O=C(Cc1ccc(F)cc1)N1CCn2cc(Cn3cncn3)nc2C1,-13.2
12,Cc1ccc(OCC(=O)N2CCOCC(O)(CN3CCCC3)C2)cc1C (centres undefined),37.9
13,COc1ccc(CC2(CO)CCN(c3cc(N)ncn3)CC2)cc1,26.8
14,Cc1cc(Nc2ccccn2)nc(C2CCCN(CCO)C2)n1 (centres undefined),17.4
15,CN1CCCC1CNC(=O)CCCOc1ccc(Br)cc1 (centres undefined),-62.6
16,CCOC(=O)Cn1cnc2nc3n(c2c1=O)CCC3,81.2
17,CC(C)NC(=O)CN(C)C(=O)c1csc(Cc2ccccc2F)n1,23.1
18,Cc1nnc(N2CCCC3(CN(Cc4ccc(F)cc4)CCO3)C2)o1 (centres undefined),57.4
19,Cn1c(CN2CCCCC2)cc(=O)c(O)c1CN1CCCCC1,74
20,COCCC1(C(=O)O)CCCN(c2cc(C)c3ccccc3n2)C1 (centres undefined),20.2
21,Cc1cc(C)n(Cc2cc(C(=O)N3CCCCC3c3nccs3)n[nH]2)n1 (centres undefined),7.83
22,CN(CCc1ccccn1)C(=O)CCC1CCCN(c2cnccn2)C1 (centres undefined),27.6
23,Cc1nc(C)n(C2CCCN(C(=O)c3ccn(C(C)C)n3)C2)n1 (centres undefined),-2.53
24,CC(C)N1[C@@H](C(=O)NCCN(C)C)C[C@H]2CN(c3ncccn3)C[C@H]21,37.8
25,CC(C)CN1CCCC1c1ccc(C(=O)Nc2ccc3[nH]nnc3c2)s1 (centres undefined),51.1

row,SMILES,INHIBITION [%]
1,CN(C)c1ncc(-c2cc(C(=O)NC(C)(C)CO)n(CC3CC3)c2)cn1,-21.1
2,CN(C(=O)Cc1ccc(NC(=O)NC2CC2)cc1)c1ccccc1,8.845
3,Clc1cc(N2CCN3CCCCC3C2)nc2[nH]ccc12 (centres undefined),72.2
4,O=S(=O)(c1ccccc1)N1C[C@@H]2COC[C@]2(CN2CCOCC2)C1,9.79
5,CCOC(=O)CNC(=O)NCc1cccn1Cc1ccccc1,40.8
6,CCCN1CCCC1c1nc(Cc2ccc(F)cc2)no1 (centres undefined),23.5
7,CN1C(=O)CC[C@@H]2N(C(=O)CCc3cccnc3)CCCC[C@@]21C,44.3
8,CCNc1cc2c(nn1)CCN(C(=O)CC1CCCC1)C2,17.4
9,O=C1CC(c2ccc(C(=O)O)cc2)c2c(sc3c2CCCC3)N1 (centres undefined),89.3
10,Cc1cccc2c1OCCC2NCc1c(C(C)C)nn(C)c1N(C)C (centres undefined),-41.2
11,Cc1ccc([C@]2(O)CC[C@H]3CN(Cc4cccnc4)C[C@H]32)nc1,41.2
12,Cc1ccc(C(=O)NCCCN(C(C)C)S(C)(=O)=O)c(=O)[nH]1,-8.97
13,N#Cc1cccc(OCc2ccoc2C(=O)N2CCCCCC2)c1,5.91
14,COc1ccc(NC(=O)NC(C)Cc2ccco2)cn1 (centres undefined),-41.2
15,Cc1[nH]ccc1C(=O)N[C@H]1CN(CCO)C[C@@H]1C1CC1,9.89
16,O=C(c1cccnc1)N1C[C@H]2CC[C@@H](C1)N(Cc1ccc(F)cc1Cl)C2,-30
17,COc1cc(C(=O)N(C2CC2)C2CC(=O)NC2=O)ccc1C (centres undefined),31
18,CS(=O)(=O)c1cccc(C(=O)NCCCN2CCc3ccccc3C2)c1,56.4
19,CCC(C)S(=O)(=O)N1CCc2nc(C3CCNCC3)ncc2C1 (centres undefined),57.5
20,CCc1nnc(CN2CCC(N3CCN(CC)C3=O)CC2)o1,-27.8
21,CCN(CC)C(=O)N1CCN(CCc2ccncc2)CC1,15.5
22,COc1cccc(CNCc2c(C(C)C)nn(C)c2N(C)C)c1,12.22
23,O=S(=O)(c1ccccc1Cl)N1CCCC(c2ncc[nH]2)C1 (centres undefined),21.6
24,CCCn1nnc2c(sc3nc(N4CCOCC4)c4c(c32)CCC4)c1=O,80.6
